For 34 molecules, Z-AUC results are on record in PubChem BioAssay (NCATS).

Active and inactive are the calls of the source. Calls follow the shape of the full dose curve.

The assay can be described thus: qHTS drug screen for cell cycle checkpoint inhibitors in PARPi-resistant BRCA-mutant ovarian cancer cell lines. (AID 1963452). The conditions noted are these: PEO1/OlaR viability, CellTiter-Glo luminescence, 96 h; stronger effect = lower value. Put shortly:
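PEO1, PEO4 and PEO1/OlaR ovarian cancer cells, 600 per well, exposed 96 h at 37C to a dilution series. Viability read by CellTiter-Glo luminescence, normalized to DMSO and empty wells; activity summarized as Z-AUC.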
For the molecule `CN1CCN(c2cc(C(=O)Nc3ccc4c(c3)-c3c(c(C(N)=O)nn3-c3ccc(F)cc3)CC4)c(Cl)cn2)CC1`, the Z-AUC is 0.539 (inactive). The figure for `COc1cc(Nc2ncc(F)c(Nc3ccc4c(n3)N(COP(=O)(O)O)C(=O)C(C)(C)O4)n2)cc(OC)c1OC` is 0.561 (inactive); for `Cc1ccc(C(=O)Nc2ccc(CN3CCN(C)CC3)c(C(F)(F)F)c2)cc1C#Cc1cnc2cccnn12` it is -2.19 (inactive). The figure for `Cc1ccc(-c2ncn(-c3ccc(Nc4nccc(-c5cccc(N6CCOCC6)c5)n4)cc3)n2)cn1` is -1.4 (inactive); for `COc1ccc(-n2nc(C(N)=O)c3c2C(=O)N(c2ccc(N4CCCCC4=O)cc2)CC3)cc1` it is 1.05 (inactive); for `O=c1[nH]nc(Sc2ncc([N+](=O)[O-])s2)n1-c1ccc2c(c1)OCCO2` it is 0.0772 (inactive). In the case of `C[C@@H]1CN(CC(=O)Nc2ccc3c(c2)Cc2cccc(-c4cc(=O)cc(N5CCOCC5)o4)c2S3)C[C@H](C)O1`, the Z-AUC is 0.729 (inactive). For `COc1cccc2c(NCc3ccccc3)nc(-n3c(N)nc4ccccc43)nc12` the value was -0.255 (inactive). In the case of `Clc1ccc2ncc(-c3cccc(NC4CNC4)n3)n2c1`, the Z-AUC was -0.578 (inactive). For `Cc1cc(Nc2ncnc3ccc(-c4ccc(CNCCS(C)(=O)=O)o4)cc23)ccc1Oc1ccn2ncnc2c1` the value was 0.841 (inactive); for `C=CC(=O)N1CCC[C@@H](n2nc(-c3ccc(Oc4ccccc4)cc3)c3c(N)ncnc32)C1`, 0.296 (inactive). `c1nc2nc(Nc3ccc(N4CCOCC4)cc3)nc(NC3CCCCC3)c2[nH]1`: the Z-AUC was -0.117 (inactive). The figure for `Cc1cc(Nc2cc(N3CCN(C)CC3)nc(Sc3ccc(NC(=O)C4CC4)cc3)n2)n[nH]1` is 0.654 (inactive); for `Cc1c(C)n(Cc2ccc(-c3ccccc3C(=O)O)cc2)c2ccc(C(=O)N[C@@H](C)c3ccc([N+](=O)[O-])cc3)cc12` it is 0.131 (inactive). Regarding `CCOC(=O)C1=C(C)NC2=C(C(=O)CC(C)(C)C2)C1c1ccc(-c2ccccc2)cc1` (centres undefined), the Z-AUC is 0.483 (inactive). With `Cc1nc2ccc(CN(C)c3ccc(C(=O)N[C@@H](CCC(=O)O)C(=O)O)s3)cc2c(=O)[nH]1`, the Z-AUC is -1.54 (inactive). Take `CNc1nccc(-c2cccnc2Oc2cc(C(=O)Nc3cccc(C(F)(F)F)c3)ccc2C)n1`: the Z-AUC is 0.523 (inactive). In the case of `CC(=O)SC[C@@H](C)C(=O)N1CCC[C@H]1C(=O)N[C@@H](Cc1ccccc1)C(=O)O`, the Z-AUC is 0.0192 (inactive). Regarding `Nc1nc(NCCNc2ncc(-n3ccnc3)c(-c3ccc(Cl)cc3Cl)n2)ccc1[N+](=O)[O-]`, the Z-AUC was 0.218 (inactive). Consider `Cc1ccc(CN2CCNCC2)cc1NC(=O)CNc1ccc(F)c(F)c1`, for which the Z-AUC is -0.297 (inactive). For `COc1cc2c(cc1-c1c(C)noc1C)ncc1[nH]c(=O)n([C@H](C)c3ccccn3)c12` the value was -1.31 (inactive); for `CC(=O)Nc1nc(C)c(-c2ccc(Cl)c(S(=O)(=O)NCCO)c2)s1`, -1.67 (inactive); for `COc1cc(C)c(Sc2cnc(NC(=O)c3ccc(CNC(C)C(C)C)cc3)s2)cc1C(=O)N1CCN(C(C)=O)CC1` (centres undefined), -0.385 (inactive). With `CCCCOc1c(C(=O)c2c(F)cc(C)cc2F)cnc2n[nH]cc12`, the Z-AUC was 0.41 (inactive). Take `COc1cc2c(Oc3ccc(NC(=O)C4(C(=O)Nc5ccc(F)cc5)CC4)cc3F)ccnc2cc1OCCCN1CCOCC1`: the Z-AUC was -0.782 (inactive). The figure for `CC(=O)OCCN1C(=O)c2c(C)nc3ccc(S(=O)(=O)N4CCOCC4)cc3c2C1=O` is 1.23 (inactive). The figure for `O=C(c1ccc(Nc2nccc(-c3cc4ccccc4s3)n2)cc1)N1CCC(N2CCCC2)CC1` is 0.507 (inactive). For `O=C(Nc1nc2cccc(-c3ccc(CN4CCS(=O)(=O)CC4)cc3)n2n1)C1CC1` the value was 0.985 (inactive); for `NC(=O)c1cccc2cn(-c3ccc([C@@H]4CCCNC4)cc3)nc12`, 0.523 (inactive); for `CCN(CC)CCNC(=O)c1ccc2nc(-c3ccccc3)c(-c3ccc(CN4CCC(n5c(=O)[nH]c6ccccc65)CC4)cc3)nc2c1`, -1.13 (inactive). With `COc1cc2ncn(-c3cc(OCc4ccccc4C(F)(F)F)c(C(N)=O)s3)c2cc1OC`, the Z-AUC was -1.24 (inactive). The figure for `COc1cc2c(Nc3ccc(NC(=O)c4ccccc4)cc3)ncnc2cc1OCCCN1CCOCC1` is 0.665 (inactive); for `CCN(CC)CCCCNc1ncc2cc(-c3cc(OC)cc(OC)c3)c(NC(=O)NC(C)(C)C)nc2n1` it is -1.19 (inactive).

Take `CN(C)CCCN=c1c2ccccc2n(C)c2[nH]c(=O)n(C)c(=O)c12`: the Z-AUC was 0.193 (inactive).
